“And” between values parts separate entries of the source, which are not always exact repeats. Equal entries are not always repeated. Records with an inconclusive call do not appear. Where a call stands in place of a potency, no number is given. More than one record can exist for a structure, and the calls need not agree. The source made the active and inactive calls. Unless noted, the call rests on the fitted dose curve; in most records, active means well fitted curve in the direction sought with a large enough effect in the repeat runs; inconclusive means weak or mixed curves; inactive means no such curve, though single readings can be large; an effect the other way counts as inactive or inconclusive.
Legend:
[1] = qHTS assay to identify small molecule antagonists of the glucocorticoid receptor (GR) signaling pathway - cell viability counter screen (AID 720693); further: nearly all actives have a fitted effect of over 55% in size
[2] = qHTS assay for identifying genotoxic compounds that show differential cytotoxicity against isogenic chicken DT40 cell lines with known DNA damage response pathways - wild type cell line (AID 743012); further: nearly all actives have a fitted effect of over 60% in size; further: potency means the concentration at half of the fitted maximal effect
How it was run: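 300 wt DT40 cells/well; cpd (DMSO) pintool-transferred after ~0.5 h at 37 C/5% CO2; 40 h incubation; CellTiter-Glo added, 30 min RT; luminescence read.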

[3] = qHTS assay for identifying genotoxic compounds that show differential cytotoxicity against isogenic chicken DT40 cell lines with known DNA damage response pathways - Rev3 mutant cell line (AID 743014); further: nearly all actives have a fitted effect of over 55% in size; further: potency means the concentration at half of the fitted maximal effect
[4] = qHTS assay for identifying genotoxic compounds that show differential cytotoxicity against isogenic chicken DT40 cell lines with known DNA damage response pathways - Rad54/Ku70 mutant cell line (AID 743015); further: nearly all actives have a fitted effect of over 60% in size; further: potency means the concentration at half of the fitted maximal effect
[5] = qHTS assay to identify small molecule antagonists of the androgen receptor (AR) signaling pathway - cell viability counter screen (AID 743033; further: nearly all actives have a fitted effect of over 45% in size)
[6] = qHTS assay to identify small molecule antagonists of the androgen receptor (AR) signaling pathway using the MDA cell line - cell viability counter screen (AID 743041; further: nearly all actives have a fitted effect of over 45% in size)
How it was run: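 Viability read by CellTiter-Fluor fluorescence in the same wells as the antagonist screen, added after 15.5 h of a 16 h, 37C exposure. Human breast carcinoma MDA-kb2 AR-luc cells, compounds co-dosed with agonist R1881.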

[7] = molecular target: Androgen receptor (Homo sapiens) (UniProt P10275); experiment: qHTS assay to identify small molecule antagonists of the androgen receptor (AR) signaling pathway (AID 743035; active means well fitted inhibition curve with a large enough effect in the signal ratio in the repeat runs, not every such curve was filed as active; the % refers to the signal ratio)
How it was run: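 In this cell-based reporter screen, compounds were tested in concentration series against R1881-activated HEK293 cells expressing beta-lactamase under UAS control; after 16 h at 37C, FRET substrate was added and fluorescence read 2 h later.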

[8] = molecular target: Androgen receptor (Homo sapiens) (UniProt P10275); experiment: qHTS assay to identify small molecule agonists of the androgen receptor (AR) signaling pathway using the MDA cell line (AID 743040; further: nearly all actives have a fitted effect of over 20% in size)
How it was run: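 Luciferase agonist assay: 16 h compound exposure at 37C without CO2 in MDA-kb2 AR-luc cells, whose MMTV promoter responds to both AR and GR. Luminescence measured after 30 min room-temperature incubation with ONE-Glo.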

[9] = molecular target: Androgen receptor (Homo sapiens) (UniProt P10275); experiment: qHTS assay to identify small molecule antagonists of the androgen receptor (AR) signaling pathway using the MDA cell line (AID 743042; further: nearly all actives have a fitted effect of over 55% in size)
How it was run: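 Antagonist mode: compounds plus R1881 agonist added to MDA-kb2 AR-luc cells, incubated 16 h at 37C. Luciferase reporter luminescence quantified, with multiplexed CellTiter-Fluor readout for cell viability.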

[10] = molecular target: Androgen receptor (Homo sapiens) (UniProt P10275); experiment: qHTS assay to identify small molecule agonists of the androgen receptor (AR) signaling pathway (AID 743036; active means well fitted activation curve with a large enough effect in the signal ratio in the repeat runs, with a control signal flat, not every such curve was filed as active; the % refers to the signal ratio)
How it was run: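 Cell-based FRET reporter assay: HEK293 line with a UAS-beta-lactamase construct, compounds added in DMSO, 16 h exposure at 37C, then 2 h substrate step at room temperature and fluorescence intensity read.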

Androgen receptor (Homo sapiens), sequence (P10275 whole entry, looked up): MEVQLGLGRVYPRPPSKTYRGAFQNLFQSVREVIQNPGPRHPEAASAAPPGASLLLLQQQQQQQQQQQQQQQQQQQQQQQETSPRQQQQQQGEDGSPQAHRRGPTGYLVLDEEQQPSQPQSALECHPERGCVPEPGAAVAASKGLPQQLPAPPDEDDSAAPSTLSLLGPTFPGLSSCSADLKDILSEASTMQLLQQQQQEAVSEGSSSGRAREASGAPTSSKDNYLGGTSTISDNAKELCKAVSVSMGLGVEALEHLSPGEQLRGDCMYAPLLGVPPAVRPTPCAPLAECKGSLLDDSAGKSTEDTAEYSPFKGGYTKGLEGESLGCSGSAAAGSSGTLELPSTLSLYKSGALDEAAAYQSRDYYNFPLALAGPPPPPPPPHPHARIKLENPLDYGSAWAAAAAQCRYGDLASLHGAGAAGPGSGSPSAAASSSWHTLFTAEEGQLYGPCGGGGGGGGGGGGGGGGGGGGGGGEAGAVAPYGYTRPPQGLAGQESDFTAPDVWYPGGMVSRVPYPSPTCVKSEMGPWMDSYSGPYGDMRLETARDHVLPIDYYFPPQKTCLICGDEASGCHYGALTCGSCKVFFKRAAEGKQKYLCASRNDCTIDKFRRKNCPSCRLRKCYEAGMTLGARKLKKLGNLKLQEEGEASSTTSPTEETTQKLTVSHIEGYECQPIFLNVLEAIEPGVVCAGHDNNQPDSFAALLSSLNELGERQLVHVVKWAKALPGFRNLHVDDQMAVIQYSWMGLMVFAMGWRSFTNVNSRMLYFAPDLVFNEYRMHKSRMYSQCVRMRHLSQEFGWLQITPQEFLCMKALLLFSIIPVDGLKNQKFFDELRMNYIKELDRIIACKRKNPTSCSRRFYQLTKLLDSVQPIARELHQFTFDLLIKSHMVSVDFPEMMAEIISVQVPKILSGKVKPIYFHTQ

For `CCCCCCOC(=O)CCCCCCCC(=O)OCCCCCC`, the Potency [1] was “inactive”, the Potency [2] was “inactive” and the Potency [3] was “inactive”. The Potency [4] was “inactive”, the Potency [5] was “inactive” and the Potency [6] was “inactive”.

In the case of `[O]=[Bi]`, the viability change, negative = cytotoxic [1] is reported as -0.0549% [at 7.04 µM] (inactive), the activity change, negative = cytotoxicity [2] is reported as -3.35% [at 8.52 µM] (inactive) and the activity, negative = cytotoxicity [3] is reported as 0.555% [at 8.53 µM] (inactive). The activity change, negative = cytotoxicity [4] was 2.55% [at 8.55 µM] (inactive), the activity change, negative = cytotoxicity [5] was -10.1% [at 7.04 µM] (inactive) and the viability change, negative = cytotoxic [6] was -2.29% [at 8.47 µM] (inactive).

In the case of `CCC(C)(C)C1CCC(O)CC1` (stereo not given), the Potency [1] is reported as “inactive”, the Potency [2] is reported as “inactive” and the Potency [3] is reported as “inactive”. For the same compound, the Potency [4] was “inactive”, the Potency [5] was “inactive” and the Potency [6] was “inactive”.

In the case of `CCOC(=O)c1ccccc1OC`, the Potency [1] is reported as “inactive”, the Potency [2] is reported as “inactive” and the Potency [3] is reported as “inactive”. The Potency [4] was “inactive”, the Potency [5] was “inactive” and the Potency [6] was “inactive”.

In the case of `O=S1OCCO1`, the Potency [1] is reported as “inactive”, the Potency [2] is reported as “inactive” and the Potency [3] is reported as “inactive”. The Potency [4] was “inactive”, the Potency [5] was “inactive” and the Potency [6] was “inactive”.

With `Cc1cc(O)c(C(C)C)cc1Cl` the Potency [1] was “inactive”, the Potency [2] was “inactive” and the Potency [3] was “inactive and 61.1 µM (active)”. The Potency [4] was “inactive and 48.6 µM (active)”, the Potency [5] was “inactive” and the Potency [6] was “inactive”.

With `C1COCO1` the Potency [1] was “inactive”, the Potency [2] was “inactive” and the Potency [3] was “inactive”. For the same compound, the Potency [4] was “inactive”, the Potency [5] was “inactive” and the Potency [6] was “inactive”.

With `CCCCCCCCCCCCCCCCBr` the Potency [1] was “inactive”, the Potency [2] was “inactive” and the Potency [3] was “inactive”. The Potency [4] was “inactive”, the Potency [5] was “inactive” and the Potency [6] was “inactive”.

For `C=CC(C)(C)CC(=O)OC`, the Potency [1] was “inactive”, the Potency [2] was “inactive” and the Potency [3] was “inactive”. For the same compound, the Potency [4] was “inactive”, the Potency [5] was “inactive” and the Potency [6] was “inactive”.

In the case of `COC(=O)[C@@H]1CC2=CC(=O)CC[C@]2(C)[C@@]23O[C@@H]2C[C@@]2(C)[C@@H](CC[C@@]24CCC(=O)O4)[C@H]13`, the Potency [1] is reported as “inactive”, the Potency [2] is reported as “inactive” and the Potency [3] is reported as “inactive”. The Potency [4] was “inactive”, the Potency [5] was “inactive” and the Potency [6] was “inactive”.

For `CC(C)=CC=O`, the Potency [1] was “inactive”, the Potency [2] was “inactive” and the Potency [3] was “inactive”. The Potency [4] was “inactive”, the Potency [7] was “inactive” and the Potency [8] was “inactive”. For the same compound, the Potency [6] was “inactive” and the Potency [9] was “inactive”.

In the case of `CC(COc1ccc(C(C)(C)C)cc1)OS(=O)OCCCl` (stereo not given), the Potency [1] is reported as “inactive”, the Potency [2] is reported as “inactive” and the Potency [3] is reported as “inactive”. For the same compound, the Potency [4] was “inactive”, the Potency [5] was “inactive” and the Potency [6] was “inactive”.

In the case of `CCc1cccc(N(C)C(N)=Nc2cccc3ccccc23)c1`, the Potency [1] is reported as “inactive”, the Potency [2] is reported as 5.96 µM (active) and the Potency [3] is reported as 11.9 µM (active). For the same compound, the Potency [4] was 11.9 µM (active), the Potency [7] was “inactive” and the Potency [8] was “inactive”.

In the case of `CCC(=O)OC/C=C/c1ccccc1`, the Potency [1] is reported as “inactive”, the Potency [2] is reported as “inactive” and the Potency [3] is reported as “inactive”. For the same compound, the Potency [4] was “inactive”, the Potency [5] was “inactive” and the Potency [6] was “inactive”.

With `CC(=O)CC(c1ccc([N+](=O)[O-])cc1)c1c(O)c2ccccc2oc1=O` (stereo not given) the Potency [1] was “inactive”, the Potency [2] was “inactive” and the Potency [3] was “inactive”. For the same compound, the Potency [4] was “inactive”, the Potency [5] was “inactive” and the Potency [6] was “inactive”.

In the case of `CCCCCCOC(=O)C(C)C`, the Potency [1] is reported as “inactive”, the Potency [2] is reported as “inactive” and the Potency [3] is reported as “inactive”. The Potency [4] was “inactive”, the Potency [5] was “inactive” and the Potency [6] was “inactive”.

For `CCCCC(CC)C(=O)OCCOCCOCCOCCOC(=O)C(CC)CCCC` (stereo not given), the Potency [1] was “inactive”, the Potency [2] was 27.3 µM (active) and the Potency [3] was 43.3 µM (active). The Potency [4] was 30.6 µM (active), the Potency [5] was “inactive” and the Potency [6] was “inactive”.

With `O=C(O)Cc1ccc(-c2ccccc2)cc1` the Potency [1] was “inactive”, the Potency [2] was “inactive” and the Potency [3] was “inactive”. The Potency [4] was “inactive”, the Potency [7] was “inactive” and the Potency [10] was “inactive”. For the same compound, the Potency [8] was “inactive” and the Potency [9] was “inactive”.

For `CC1CN(c2cc3c(cc2F)c(=O)c(C(=O)O)cn3-c2ccc(F)cc2F)CCN1` (stereo not given), the Potency [1] was “inactive”, the Potency [2] was “inactive” and the Potency [3] was “inactive”. For the same compound, the Potency [4] was “inactive”, the Potency [5] was “inactive” and the Potency [6] was “inactive”.

For `N#C[C@@H]1C[C@@H]2C[C@@H]2N1C(=O)[C@@H](N)C12CC3CC(CC(O)(C3)C1)C2`, the Potency [1] was “inactive”, the Potency [2] was “inactive” and the Potency [3] was “inactive”. For the same compound, the Potency [4] was “inactive”, the Potency [5] was “inactive” and the Potency [6] was “inactive”.

For `C=CCOC(=O)/C=C\C(=O)OCC=C`, the Potency [1] was “inactive”, the Potency [2] was “inactive” and the Potency [3] was “inactive”. For the same compound, the Potency [4] was “inactive”, the Potency [7] was “inactive” and the Potency [10] was “inactive”. The Potency [8] was “inactive” and the Potency [9] was “inactive”.

With `CCN(CC)CCNC(=O)c1ccc(NC(C)=O)cc1` the Potency [1] was “inactive”, the Potency [2] was “inactive” and the Potency [3] was “inactive”. The Potency [4] was “inactive”, the Potency [7] was “inactive” and the Potency [10] was “inactive”. For the same compound, the Potency [8] was “inactive” and the Potency [9] was “inactive”.

For `COc1cc2[nH]c(=O)[nH]c(=O)c2cc1OC`, the Potency [1] was “inactive”, the Potency [2] was “inactive” and the Potency [3] was “inactive”. For the same compound, the Potency [4] was “inactive” and the Potency [6] was “inactive”.

For `CCn1cc(C(=O)O)c(=O)c2cc(F)c(N3CCNCC3)nc21`, the Potency [1] was “inactive”, the Potency [2] was “inactive” and the Potency [3] was “inactive”. The Potency [4] was “inactive”, the Potency [5] was “inactive” and the Potency [6] was “inactive”.

For `O=Cc1c(Cl)cccc1Cl`, the Potency [1] was “inactive”, the Potency [2] was “inactive” and the Potency [3] was “inactive”. For the same compound, the Potency [4] was “inactive”, the Potency [5] was “inactive” and the Potency [6] was “inactive”.

For `OC/C(Br)=C(\Br)CO`, the Potency [1] was “inactive”, the Potency [2] was “inactive” and the Potency [3] was “inactive”. For the same compound, the Potency [4] was “inactive”, the Potency [5] was “inactive” and the Potency [6] was “inactive”.

For `CCN(Cc1cccc(S(=O)(=O)O)c1)c1ccc(C(=C2C=CC(=[N+](CC)Cc3cccc(S(=O)(=O)[O-])c3)C=C2)c2ccccc2)cc1`, the Potency [1] was “inactive”, the Potency [2] was “inactive” and the Potency [3] was “inactive”. The Potency [4] was “inactive”, the Potency [5] was “inactive” and the Potency [6] was “inactive”.

With `CCCCCC=CCC=CCCCCCCCC(=O)OCC` the Potency [1] was “inactive”, the Potency [2] was “inactive” and the Potency [3] was “inactive”. The Potency [4] was “inactive”, the Potency [5] was “inactive” and the Potency [6] was “inactive”.

— PubChem BioAssay (Tox21)
